# Data: ChEMBL document CHEMBL3988442, “University of Dundee, Small-Polar-MMV Screening Library” (2021)
# The whole screen tested about 68,000 compounds, of which about 25 (0.04%) showed an effect of 50% or more. The sample as a whole holds a higher share of strong results than the screen did.
# Molecular target: T1, Methionyl-tRNA synthetase, putative (Leishmania donovani (strain BPK282A1)) (UniProt E9BF75)
# T1 sequence (whole entry): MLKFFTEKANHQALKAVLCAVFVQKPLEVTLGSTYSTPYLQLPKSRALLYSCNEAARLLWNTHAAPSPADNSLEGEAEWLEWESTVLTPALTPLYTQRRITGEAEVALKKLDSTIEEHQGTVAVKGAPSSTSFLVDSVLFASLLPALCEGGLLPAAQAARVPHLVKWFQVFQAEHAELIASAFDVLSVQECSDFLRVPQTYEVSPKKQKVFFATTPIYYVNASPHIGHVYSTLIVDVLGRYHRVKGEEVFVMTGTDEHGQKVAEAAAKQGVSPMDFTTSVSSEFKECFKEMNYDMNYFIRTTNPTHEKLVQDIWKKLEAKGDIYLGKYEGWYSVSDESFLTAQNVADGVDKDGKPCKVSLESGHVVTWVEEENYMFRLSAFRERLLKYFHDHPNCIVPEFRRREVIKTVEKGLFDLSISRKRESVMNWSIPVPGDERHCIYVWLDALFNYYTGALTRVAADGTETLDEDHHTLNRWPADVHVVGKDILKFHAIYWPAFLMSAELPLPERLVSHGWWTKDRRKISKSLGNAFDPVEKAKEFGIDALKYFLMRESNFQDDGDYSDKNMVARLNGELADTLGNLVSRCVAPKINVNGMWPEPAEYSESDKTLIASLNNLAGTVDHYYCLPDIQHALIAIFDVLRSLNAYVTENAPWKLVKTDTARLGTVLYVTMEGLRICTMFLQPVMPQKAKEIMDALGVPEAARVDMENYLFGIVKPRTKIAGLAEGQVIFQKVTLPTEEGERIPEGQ
# Assay: Leishmania donovani Methionine tRNA synthetase (LdMetRS):v6. Primary screen assay
# Assay type: functional
# Set-up: conc 80 nM, time 150 minutes
row,SMILES,inhibition [%]
1,O=C(NCc1ccco1)[C@H]1CC[C@@H]2[C@@H](CCN2c2ncccn2)O1,3.27
2,Cc1ccc(CN2CCN(CC3CC3)[C@@H]3CS(=O)(=O)C[C@@H]32)cc1C,15.6
3,CC(C)CCNc1nnc(C(C)C)s1,80.1
4,CNC(=O)[C@@]12CCC3(CCNCC3)[C@@H]1CN(S(C)(=O)=O)C2,18.3
5,Cc1nc(CN2C(=O)C[C@@H]3[C@@H]2CCN3S(=O)(=O)C2CC2)cs1,11.7
6,O=C1C[C@H]2CC[C@@H](CN1)N2C(=O)CCc1ccc2c(c1)OCO2,17
7,CCS(=O)(=O)NC[C@]12COC[C@H]1CN(Cc1ccsc1)C2,7.3
8,O=C1CC[C@H]2CN(c3ncccc3F)CC[C@H]2N1CCc1ccccc1,-0.347
9,CSc1ncccc1C(=O)N1C[C@H]2CC[C@@H]1CN(C(=O)N(C)C)C2,16.9
10,O=C(NC1CC1)[C@H]1CC[C@@H]2[C@@H](CCN2Cc2ccsc2)O1,6.67
11,Cc1noc(C)c1CN1CC[C@H]2OCC[C@@H](C(=O)NCC3CC3)[C@H]2C1,14.8
12,O=C([C@@H]1C[C@H]2[C@H](CCN2Cc2nccs2)O1)N1CCOCC1,12.4
13,N#Cc1ccccc1CN1C[C@H]2CC[C@@H]1CN(C(=O)c1cccnc1)C2,15.4
14,Cc1ccc(CN2CC[C@H]3CO[C@H](CN(C)C)[C@H]3C2)o1,15.1
15,CCN1C[C@H]2[C@@H](C1)N(S(=O)(=O)c1ccccc1F)CC[C@H]2OC,18.4
16,CO[C@H]1C[C@@H]2CN(C(=O)c3cc4ccc(F)cc4[nH]3)C[C@@H]2C1,13.3
17,Cc1cc(C)n(-c2nc(NCCCO)c3c4c(sc3n2)CCCC4)n1,59.5
18,O=C(NCC1CCOCC1)[C@H]1C[C@@H]2CCN(Cc3ccccc3)C[C@H]2O1,18.4
19,Cc1noc([C@@H]2CC[C@@H]3[C@@H](CCN3S(=O)(=O)c3ccccc3)O2)n1,21.6
20,CCS(=O)(=O)CCNC(=O)[C@@]12CNC[C@@H]1CN(C1CCCC1)C2,6.92
21,CC(C)CC(=O)N1CC[C@@H]2[C@H](CC1)N(Cc1cccnc1)CCS2(=O)=O,15.2
22,Cc1cccc(C(=O)N2C[C@H]3CC[C@@H]2CN(S(=O)(=O)N(C)C)C3)n1,19.9
23,O=C(NC1CC1)[C@@H]1CCO[C@@H]2CCN(CC3CCC3)C[C@H]21,16.2
24,O=C(C[C@@H]1COC[C@H]2CN(Cc3ccc(F)cc3)C[C@@H]12)N1CCCC1,13
25,Cc1nc([C@@H]2C[C@@H]3CCN(C(=O)Cc4ccsc4)C[C@H]3O2)no1,8.15
26,Cc1nnc([C@H]2C[C@H]3CN(C(=O)Cc4ccc(F)cc4)CC[C@@H]3O2)o1,18.5
27,Cc1nc(CN2C[C@@H]3CCCO[C@@H]3[C@H](NC(=O)CC3CC3)C2)cs1,12.6

row,SMILES,inhibition [%]
1,Cc1ccoc1C(=O)N1CC[C@H]2C[C@H](c3nnc(C4CC4)o3)O[C@@H]2C1,15.5
2,CC1COc2ccccc2N1C(=O)CCc1cscn1 (stereo not given),59
3,CN(CC1CC1)c1ccc2ccc(C(=O)NCCc3ccccc3)cn12,51
4,Cc1nnc(NC(=O)NCc2ccc(N3CCNC(=O)C3)cc2)s1,9.92
5,Cc1noc([C@@H]2C[C@H]3OCC[C@H]3N(Cc3sccc3C)C2)n1,10.5
6,Cc1cccc(N2CC[C@@H]3[C@@H](CO[C@H]3CNC(=O)c3ccco3)C2)n1,13.1
7,CCC(C)NC(=O)c1ccc(-c2ccco2)[nH]c1=O (stereo not given),86.2
8,Cc1nc(C)n(CC2CCCN2Cc2nc3ccccc3nc2C)n1 (stereo not given),13.3
9,Cc1ccc(C(=O)N2C[C@@H](N3CCN(C)CC3)[C@H]3OCCC[C@H]32)cn1,14.1
10,CNS(=O)(=O)c1ccc(CNC(=O)C2CCCO2)cc1 (stereo not given),-0.269
11,CCCC(C)NC(=O)c1ccc(-c2ccco2)[nH]c1=O (stereo not given),9.58
12,CCCN1C[C@H]2CC[C@@H]1CN(C(=O)c1ccc(N(C)CCO)cc1)C2,12.9
13,COc1cccc(-c2noc3c2CN(c2nc(C)ncc2C)CC3)c1,15
14,c1ccc(CN2CC[C@@H]3O[C@@H](COCC4CCOCC4)CC[C@@H]32)nc1,10.1
15,CCCN1C[C@H]2CC[C@@H]1CN(c1nnc(C(C)C)s1)C2,9.31
16,CC(CN1CCCC1=O)NC(=O)c1ccc(-c2ccco2)[nH]c1=O (stereo not given),16.8
17,Cc1cccc2nc(C(=O)N3CCCC[C@]4(C)NC(=O)CC[C@H]34)cn12,13.5
18,Cc1cccc(CN2CC[C@H]3CO[C@H](CNC(=O)N(C)C)[C@H]3C2)c1,3.76
19,CCc1cc(CN2C[C@H]3CC[C@@H]2CN(C2Cc4ccccc4C2)C3)on1,18.8
20,CNc1cc(-c2ccc(COCCN)cc2)c2cc[nH]c2n1,33.4
21,O=C(NCc1ccco1)[C@@]12CCO[C@@H]1CCN(Cc1ccccn1)C2,16.3
22,O=C1N(Cc2ccccc2)C[C@H]2CN(Cc3ccccc3Cl)CCN12,12.1
23,O=C(N1CCCC(n2cncn2)C1)C1(c2ccc(Cl)cc2)CCC1 (stereo not given),15.4
24,O=C1NC(c2ccccc2)=N[C@@]12CC[C@@H]1CN(S(=O)(=O)C3CC3)C[C@@H]12,6.19
25,COc1cccc(NC(=O)N2CC[C@@H]3CN(C)S(=O)(=O)[C@@H]3CC2)c1,-1.1
26,Cc1cnn(CCNCc2c(C)nn(C)c2Cl)c1,15.4
27,CCc1[nH]c2c(CNc3cncc(C(=O)N(C)C)n3)cc(C)cc2c1C,32.3

row,SMILES,inhibition [%]
1,NC(=O)c1ccc(OCC(=O)N2CCCC2c2ccc[nH]2)cc1 (stereo not given),15.5
2,Cc1cncc(C(=O)N2C[C@H]3CCC[C@@]3(COc3ccccn3)C2)c1,8.5
3,Cc1nc([C@H]2C[C@@H]3CCN(C(=O)c4ccnnc4)C[C@H]3O2)sc1C,17
4,Cc1cnn(CCNCc2c(C)nn(-c3ccccc3)c2C)c1,121
5,CNc1cc(-c2cccc(CN)c2)c2cc[nH]c2n1,53
6,CCCN1CCN(Cc2cccc(OC)c2)[C@H]2CS(=O)(=O)C[C@H]21,12.4
7,CCS(=O)(=O)N1CC[C@H]2O[C@H](c3nc(C)no3)CC[C@H]21,21
8,Cn1cc(C(=O)N[C@@H]2CN(Cc3cccs3)[C@@H]3CCCO[C@@H]32)cn1,16.3
9,Cc1occc1C(=O)N1CCO[C@H]2[C@H](Oc3cccnc3)CC[C@@H]21,3.85
10,Cc1oc(C(C)C)cc1C(=O)N1C[C@H]2CC[C@@H]1CN(c1ncccn1)C2,7.9
11,CNc1cc(-c2ccccc2CN)c2cc[nH]c2n1,23.4
12,Cc1occc1C(=O)N1C[C@@H]2OCCN(c3ncccn3)[C@@H]2C1,9.59
13,O=C(c1cc(F)cc(Cl)c1)N1CCN(CCO)[C@@H]2CS(=O)(=O)C[C@@H]21,3.31
14,Cc1ncc(CN2CCOC(CNc3cccnn3)C2)s1 (stereo not given),13.2
15,c1ccc(N(CCn2cncn2)CC2CC2)cc1,11
16,O=S(=O)(CCSc1nccn1C1CC1)c1ccccc1,-9.32
17,CS(=O)(=O)NC[C@H]1OC[C@H]2CN(Cc3ccsc3)CC[C@H]21,17.8
18,CCN1Cc2nc(OC)c(CNC(=O)C3CCS(=O)(=O)CC3)cc2C1=O,-0.86
19,CCC1=N[C@@]2(CC[C@@H]3CN(C(=O)NC(C)C)C[C@@H]32)C(=O)N1C,12.4
20,CNC(=O)CC1COCCN1C(=O)C1(c2ccc(Cl)cc2)CCC1 (stereo not given),7.45
21,O=C(CCNC(=O)c1ccccc1F)NCCNc1cccnc1,120
22,Cc1nc(CN2C[C@@H]3CN(C(=O)c4ccnnc4)C[C@@H]3C2=O)cs1,13.1
23,CNC(=O)[C@@H]1C[C@H]2CN(C(=O)c3ccco3)C[C@H]2N1C(C)C,14.5
24,Cc1cnc(CN2C[C@H]3C[C@H](Oc4ccccc4)C[C@H]3C2)cn1,0
25,CO[C@H]1CN(Cc2ccccc2F)[C@@H]2CCCO[C@H]12,10.8
26,Cc1cc(C)n(C2=NC(NCCC(C)C)c3c(sc4c3CCCC4)N2)n1 (stereo not given),16.4
27,CC1CCN(c2ccc(C(=O)N3CCCC3c3nncn3C)cn2)CC1 (stereo not given),4.75

row,SMILES,inhibition [%]
1,CC(C)N1CCN(c2ccc3ccc(C(=O)NC4CCCC4)cn23)CC1,30.2
2,Cc1ccccc1C(=O)N1C[C@@H]2CCN(c3cccnc3)C[C@@H]2C1,10.5
3,CCn1cnnc1CCNC(=O)CCNC(=O)c1ccccc1F,17.3
4,Cn1cc(CN2CC[C@H]3O[C@@H](C(=O)NC4CC4)CC[C@H]32)cn1,3.76
5,Cc1ncc(CNc2cnccc2CO)s1,11.8
6,CC(=O)N1[C@H](Cn2cncn2)C[C@@H]2CN(Cc3ccncc3)CC[C@@H]21,5.54
7,Cc1oncc1C(=O)N1CC[C@H]2[C@@H]1CCC(=O)N2c1cccnc1,17.6
8,CCC(=O)N1CC[C@@H]2[C@H](CC1)N(Cc1cccc(C)n1)CCS2(=O)=O,14.2
9,CCN1C[C@H]2C3(CCN(C(C)=O)CC3)CC[C@@]2(C(=O)N(C)C)C1,1.68
10,OCC1N(Cc2ccc(F)cc2)[C@H]2CC[C@]1(O)CC2 (stereo not given in full),12.3
11,O=C(NCC1CC1)[C@H]1CC[C@@H]2[C@@H](CCN2Cc2ccoc2)O1,10.8
12,O=C(CCn1cc(Cl)cn1)N1C[C@@H]2CC[C@H](C1)N(Cc1ccccn1)C2,15.8
13,c1csc(CN2C[C@@H](n3cccn3)[C@H]3OCCC[C@H]32)c1,10.1
14,COc1cc(CN2CCCC[C@]3(C)NC(=O)CC[C@H]23)ccc1F,14.2
15,Cc1nonc1CC(=O)N1C[C@@H]2CC[C@H](C1)N(Cc1ccccc1)C2=O,6.88
16,O=C(N1CCOCC(O)C1)C1(c2ccc(Cl)cc2)CCC1 (stereo not given),123
17,COCCNc1nc(-n2nc(C)cc2C)nc2sc3c(c12)CCCC3,9.06
18,CNC(=O)N1C[C@H]2C[C@H](C(=O)NCc3cccnc3)[C@@H](C1)O2,9.15
19,Cc1nc(CN(C)C(=O)c2ccc(Cn3cnnn3)cc2)cs1,123
20,COc1cccc(-c2noc3c2CN(c2ncnc4c2CCC4)CC3)c1,52.3
21,N#Cc1cccc(CN2C[C@H](NC(=O)C3CC3)[C@H]3OCCC[C@H]32)c1,10.6
22,CCOCC(=O)N1CC[C@H]2OCC[C@@]2(COc2ncccc2F)C1,6.53
23,O=C(Cn1ccc(=O)cc1)N1C[C@H]2CC[C@@H]1CN(c1ncccn1)C2,15.1
24,Cc1nc(C)n(CC2CCCN2Cc2nc(N)c3ccccc3n2)n1 (stereo not given),11.2
